PubChem BioAssay (Tox21)
Several values for one entry are separate records, joined by “and”; a condition that tells them apart may be missing. Identical values can stand only once. Inconclusive results are not listed. Where a call stands in place of a potency, no number is given. More than one record can exist for a structure, and the calls need not agree. Activity calls are given as the source filed them. Calls follow the shape of the dose curve; as a rule, active = well fitted curve in the direction sought with a large enough effect in the repeat runs; inconclusive = weak or mixed curves; inactive = no such curve, though single readings can be large; an effect the other way counts as inactive or inconclusive.

How the values were obtained:
[1] = qHTS RealTime-Glo MT Cell Viability Assay in HEK293 cells - 0 hour (AID 1224880); also: nearly all actives have a fitted effect of over 45% in size
Procedure, shortened: (§1)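 HEK293 cells mixed with RealTime-Glo reagents (NanoLuc plus cell-permeant prosubstrate) at 600 cells/well, preincubated 5 h at 37 C/5% CO2, then given 23 nL compound in DMSO. Nonlytic luminescence from viable cells was read at 0, 8, 16, 24, 32 and 40 h.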

[2] = A CellTox Green Cytotoxicity Assay to monitor cytotoxicity in HEK293 cells - 32 hour (AID 1224881); also: nearly all actives have a fitted effect of over 40% in size
Procedure, shortened: (§2)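 HEK293 cells premixed with CellTox Green dye were seeded at 600 cells/well and left 5 h at 37 C/5% CO2 before pin transfer of 23 nL compound in DMSO. Fluorescence from dye bound to dead-cell DNA was read during 40 h treatment.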

[3] = A CellTox Green Cytotoxicity Assay to monitor cytotoxicity in HepG2 cells - 0 hour (AID 1224882); also: nearly all actives have a fitted effect of over 35% in size
Procedure, shortened: (§3)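 HepG2 cells were seeded together with the CellTox Green dye at 600 cells/well, left 5 h at 37 C/5% CO2, then given compounds in DMSO. Fluorescence from dye bound to dead-cell DNA was read repeatedly over 40 h of treatment at 37 C.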

[4] = qHTS RealTime-Glo MT Cell Viability Assay in HepG2 cells - 16 hour (AID 1224885); also: nearly all actives have a fitted effect of over 50% in size
Procedure, shortened: (§4)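 HepG2 cells were seeded at 600 cells/well together with NanoLuc luciferase and a cell-permeant prosubstrate, preincubated 5 h at 37 C/5% CO2, then pin-dosed with compounds in DMSO. Nonlytic luminescence from viable cells was read at each time point.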

[5] = qHTS RealTime-Glo MT Cell Viability Assay in HEK293 cells - 24 hour (AID 1224886); also: nearly all actives have a fitted effect of over 50% in size
Procedure, shortened: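 HEK293 cells were seeded at 600 cells/well together with NanoLuc luciferase and cell-permeant prosubstrate, preincubated 5 h at 37 C/5% CO2, then given compound in DMSO by pintool. Luminescence from viable-cell prosubstrate reduction was read repeatedly over 40 h.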

[6] = qHTS RealTime-Glo MT Cell Viability Assay in HEK293 cells - 8 hour (AID 1224887); also: nearly all actives have a fitted effect of over 50% in size
Procedure, shortened: as §1

[7] = A CellTox Green Cytotoxicity Assay to monitor cytotoxicity in HEK293 cells - 16 hour (AID 1224888); also: nearly all actives have a fitted effect of over 35% in size
Procedure, shortened: as §2

[8] = qHTS RealTime-Glo MT Cell Viability Assay in HepG2 cells - 0 hour (AID 1224889); also: nearly all actives have a fitted effect of over 50% in size
Procedure, shortened: as §4

[9] = A CellTox Green Cytotoxicity Assay to monitor cytotoxicity in HepG2 cells - 32 hour (AID 1224883); also: nearly all actives have a fitted effect of over 50% in size
Procedure, shortened: as §3

[10] = A CellTox Green Cytotoxicity Assay to monitor cytotoxicity in HEK293 cells - 8 hour (AID 1224884); also: nearly all actives have a fitted effect of over 35% in size
Procedure, shortened: as §2
Potency is read from the fitted curve at half-maximal effect.

| SMILES | Potency [1] | Potency [2] | Potency [3] | Potency [4] | Potency [5] | Potency [6] | Potency [7] | Potency [8] | Potency [9] | Potency [10] |
| --- | --- | --- | --- | --- | --- | --- | --- | --- | --- | --- |
| N[C@@H](Cc1ccc(N(CCCl)CCCl)cc1)C(=O)O | inactive | inactive | inactive | inactive | inactive | inactive | inactive | inactive |  |  |
| C=CCc1ccc(OC)cc1 | inactive | inactive | inactive | inactive | inactive | inactive | inactive | inactive |  |  |
| COP(=S)(OC)Oc1cc(Cl)c(Cl)cc1Cl | inactive | inactive | inactive | inactive |  | inactive | inactive | inactive | inactive |  |
| CCCCCc1cc(O)cc(O)c1 | inactive | inactive | inactive | inactive and 43.6 µM (active) | 38.9 µM (active) | 24.5 µM (active) | inactive | inactive |  |  |
| Nc1c(Cl)cc([N+](=O)[O-])cc1Cl | inactive | inactive | inactive | inactive | inactive | inactive | inactive | inactive |  | inactive |
| CNC(=O)N(C)c1nnc(C(C)(C)C)s1 | inactive | inactive | inactive | inactive | inactive | inactive | inactive | inactive |  |  |
| Cc1c(COC(=O)[C@@H]2[C@H](/C=C(\Cl)C(F)(F)F)C2(C)C)cccc1-c1ccccc1 | inactive | inactive | inactive | inactive |  | inactive | inactive | inactive |  | inactive |
| CCC(CC)Nc1c([N+](=O)[O-])cc(C)c(C)c1[N+](=O)[O-] | inactive | inactive | inactive | inactive | inactive | inactive | inactive | inactive |  | inactive |
| CCCCCCCCOC(=O)c1ccccc1C(=O)OCCCCCCCC | inactive | inactive | inactive | inactive |  | inactive | inactive | inactive |  | inactive |
| COP(=O)(OC)OC | inactive | inactive | inactive | inactive |  | inactive | inactive | inactive |  | 39.2 µM (active) and inactive |
| c1ccc(NNc2ccccc2)cc1 | inactive | 24.5 µM (active) | inactive | inactive |  | inactive | inactive | inactive and 43.6 µM (active) |  | inactive |
| O=c1oc2ccccc2c(O)c1C(CC(O)c1ccc(-c2ccc(Br)cc2)cc1)c1ccccc1 (centres undefined) | 18.4 µM (active) and 12 µM (active) | inactive | inactive | inactive | inactive | inactive | inactive | 20.7 µM (active) and 21.3 µM (active) |  | inactive |
| Clc1nc(Cl)nc(Cl)n1 | inactive | inactive | inactive | inactive |  | inactive | inactive | inactive |  | inactive |
| Nn1cnnc1 | inactive | inactive | inactive | inactive |  | inactive | inactive | inactive | inactive |  |
| C#CCOS(=O)OC1CCCCC1Oc1ccc(C(C)(C)C)cc1 (centres undefined) | inactive | inactive | inactive |  | 15.5 µM (active) and 19.5 µM (active) | 17.4 µM (active) | inactive | inactive | inactive |  |
| Cc1ccc(OP(=O)(Oc2ccc(C)cc2)Oc2ccc(C)cc2)cc1 | inactive | inactive | inactive | inactive |  | inactive | inactive | inactive |  | inactive |
| CCCCCCCCCCCOC(=O)c1ccccc1C(=O)OCCCCCCCCCCC | inactive | inactive | inactive | inactive |  | inactive | inactive | inactive | inactive |  |
| CCOc1cc(Oc2ccc(C(F)(F)F)cc2Cl)ccc1[N+](=O)[O-] | inactive | inactive | inactive | inactive |  |  | inactive | inactive |  | inactive |
| CCN(CC)N=O | inactive | inactive | inactive | inactive | inactive | inactive | inactive | inactive |  |  |

| SMILES | Potency [1] | Potency [2] | Potency [3] | Potency [4] | Potency [5] | Potency [6] | Potency [7] | Potency [8] | Potency [9] | Potency [10] |
| --- | --- | --- | --- | --- | --- | --- | --- | --- | --- | --- |
| C#C[C@]1(O)CC[C@H]2[C@@H]3CCC4=CC(=O)CC[C@]4(C)[C@H]3CC[C@@]21C | inactive | 49 µM (active) | inactive | inactive | inactive | inactive | inactive |  |  | inactive |
| S=C1NCCN1 | inactive | inactive | inactive | inactive |  | inactive | inactive | inactive |  | inactive |
| CCCCNC(=O)n1c(NC(=O)OC)nc2ccccc21 | inactive | inactive | inactive | inactive | inactive | inactive | inactive | inactive |  | inactive |
| c1nc[nH]n1 | inactive | inactive | inactive | inactive |  | inactive | inactive | inactive |  |  |
| CCOCN(C(=O)CCl)c1c(C)cccc1CC | inactive | inactive | inactive | inactive |  | inactive | inactive | inactive | inactive |  |
| CCCCCCCCC(=O)NCc1ccc(O)c(OC)c1 | inactive | inactive | inactive | inactive |  |  | inactive | inactive | inactive |  |
| COP(=S)(OC)Oc1ccc([N+](=O)[O-])cc1 | inactive | inactive | inactive | inactive | inactive | inactive | inactive | inactive |  | inactive |
| C=CC(=O)OCCO |  | inactive | inactive | inactive | inactive | inactive | inactive | inactive | inactive | inactive |
| N#CC(Br)Br | inactive | inactive | inactive | inactive |  | inactive | inactive | inactive |  |  |
| O=S(=O)(Oc1ccc(Cl)cc1)c1ccc(Cl)cc1 |  | inactive | inactive | inactive | inactive | inactive | inactive | inactive | inactive |  |
| C=CCc1ccc2c(c1)OCO2 |  | inactive | inactive | inactive | inactive | inactive | inactive | inactive |  |  |
| CCCCN(CC)c1c([N+](=O)[O-])cc(C(F)(F)F)cc1[N+](=O)[O-] |  | inactive | inactive | inactive | inactive | 17.7 µM (active) | inactive | inactive | inactive |  |
| O=C(O)CC[N+](=O)[O-] |  | inactive | inactive | inactive |  | inactive | inactive | inactive |  | inactive |
| ClC1C(Cl)C(Cl)C(Cl)C(Cl)C1Cl (centres undefined) |  |  | inactive | inactive | inactive and 49 µM (active) | inactive and 49 µM (active) |  | inactive | inactive and 43.6 µM (active) | inactive and 43.6 µM (active) |
| CC(C)(OOC(C)(C)c1ccccc1)c1ccccc1 |  | 24.2 µM (active) and 49 µM (active) | inactive | inactive |  | inactive | 43.6 µM (active) | inactive |  |  |
| Oc1cc(Cl)c(Cl)cc1Cl |  | inactive | inactive | inactive |  |  | inactive | inactive | inactive |  |
| O=[N+]([O-])c1c(Cl)c(Cl)c(Cl)c(Cl)c1Cl |  | 21.8 µM (active) and inactive | inactive | inactive | inactive | inactive | inactive | inactive | inactive |  |
| O=P(O)(O)CCCl |  | inactive | inactive | inactive | inactive | inactive | inactive | inactive |  | inactive |
| NCc1cccnc1 |  | inactive | inactive | inactive | inactive | inactive | inactive | inactive |  | inactive |

| SMILES | Potency [1] | Potency [2] | Potency [3] | Potency [4] | Potency [5] | Potency [6] | Potency [7] | Potency [8] | Potency [9] | Potency [10] |
| --- | --- | --- | --- | --- | --- | --- | --- | --- | --- | --- |
| O=P(Oc1ccccc1)(Oc1ccccc1)Oc1ccccc1 |  | inactive | inactive | inactive | inactive | inactive | inactive | inactive | inactive |  |
| CCC(C)c1cc([N+](=O)[O-])cc([N+](=O)[O-])c1O (centres undefined) |  | inactive | inactive | inactive |  | inactive | inactive | inactive | inactive | inactive |
| CC(C)=CC1C(C(=O)OCc2coc(Cc3ccccc3)c2)C1(C)C (centres undefined) |  | inactive | inactive | inactive | inactive | inactive | inactive | inactive |  | inactive |
| CC(C)(c1cc(Cl)c(O)c(Cl)c1)c1cc(Cl)c(O)c(Cl)c1 |  | inactive | inactive | inactive |  | inactive | inactive | inactive | inactive | inactive |
| CCOC(=O)C(C)OC(=O)c1cc(Oc2ccc(C(F)(F)F)cc2Cl)ccc1[N+](=O)[O-] (centres undefined) |  | inactive | inactive | inactive | 30.7 µM (active) and inactive | 30.7 µM (active) | inactive | inactive | inactive | inactive |
| O=C(CCl)c1ccccc1 |  | inactive and 54.9 µM (active) | inactive | inactive |  | inactive | inactive | inactive |  | inactive |
| c1ccc(N=Nc2ccccc2)cc1 |  |  | inactive | inactive | inactive | inactive | inactive | inactive |  | inactive |
| Oc1c(Cl)c(Cl)c(Cl)c(Cl)c1Cl |  | inactive | inactive | inactive | inactive | inactive | inactive | inactive |  | inactive |
| NC(=S)Nc1ccccc1 |  | 49.8 µM (active) and inactive | 49.8 µM (active) and inactive | inactive | 8.86 µM (active) and inactive | inactive |  | inactive |  | 49.8 µM (active) and inactive |
| CCOc1cc(C=O)ccc1O |  | inactive | inactive | inactive |  | inactive | inactive | inactive |  |  |
| CCOC(=S)S |  | inactive | inactive | inactive | inactive | inactive | inactive | inactive | inactive |  |
| Cc1ccc(N)c(N)c1 |  | inactive | inactive | inactive |  | inactive | inactive | inactive | inactive | inactive |
| C1=Cc2cccc3cccc1c23 |  | 49 µM (active) | inactive | inactive | inactive | inactive | inactive | inactive | inactive | inactive |
| CCC(=O)O[C@H]1CC[C@H]2[C@@H]3CCC4=CC(=O)CC[C@]4(C)[C@H]3CC[C@]12C |  | 19.5 µM (active) and 19 µM (active) | inactive | inactive | 21.9 µM (active) and 23.9 µM (active) | 38.9 µM (active) |  | 7.76 µM (active) |  |  |
| Cc1cc(C)cc(C)c1 |  | inactive | inactive | inactive |  | inactive | inactive | inactive |  | inactive |
| Brc1ccc(Oc2cc(Br)c(Br)cc2Br)c(Br)c1 |  | inactive | inactive | inactive | 38.9 µM (active) | inactive | inactive | inactive |  |  |
| Nc1cccnc1 |  | inactive | inactive | inactive |  | inactive | inactive | inactive | inactive |  |
| Oc1ccc(-c2ccccc2)cc1 |  | 24.2 µM (active) and inactive | inactive | inactive | 21.9 µM (active) |  | inactive | inactive |  | inactive |
